ATXN2 expr inh: ATXN2 expression inhibition; 360,000 tested, 0.72% active; AID 1745845; HEK-293 ATXN2-luciferase reporter, luminescence, 24 h; Potency, µM (titrated, usually from 57 µM), inactives show at the top dose activity change, negative = inhibition, hits mostly inhibitors; further: on the % scale 0 is the no-effect control and ±100 the full control effect; nearly all actives have a fitted effect of over 55% in size
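ATXN2-luciferase reporter cells (luciferase flanked by upstream and downstream ATXN2 gene portions) were treated 24 h at 37 °C with compounds at up to 57 uM. SteadyGlo luminescence gave expression; GF-AFC fluorescence gave viability.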
Gal4-VP16 FLuc: inhibits Gal4-VP16 luciferase reporter, ROR gamma counter-screen; Potency, µM (highest dose often 53.6 µM), without a hit: at the highest dose activity, negative = inhibition, usual class: inhibitors; Drosophila S2 Gal4-VP16 UAS-luciferase, luminescence, 20 h; 310,000 tested, 3.5% active;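 further: Gal4-VP16 expression switched on by copper sulfate through the metallothionein promoter; on the % scale 0 is the no-effect control and ±100 the full control effect; nearly all actives have a fitted effect of over 50% in size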
HepG2 viability: kills HepG2 cells in TGF-b inhibitor counter-screen | AID 588856 | Potency, µM (top dose mostly 46.1 µM), for the others: top-dose activity change, negative = cytotoxicity, most hits filed as cytotoxic | HepG2 CAGA-GFP viability, ATP luminescence, 18 h | 410,000 tested, 0.76% active
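CellTiter-Glo luminescence gave cytotoxicity after 18 hours at 37 degrees C. The cells were HepG2 CAGA-GFP in 1% FBS DMEM, stimulated with 500 pg/mL TGF-beta after compound addition. %Activity was normalised to no-cell wells (complete cell-killing) and DMSO (no toxicity), and curves were fitted and classified.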
RORgamma inh: inhibitors of mouse ROR gamma transcriptional activity; 310,000 tested, 5.4% active; P51450; Potency, µM (doses to about 53.6 µM), for inactives: at the highest dose activity change, negative = inhibition, most hits filed as inhibitors; Drosophila S2 Gal4-RORgamma UAS-luciferase reporter, 20 h; AID 2551; further: on the % scale 0 is the no-effect control and ±100 the full control effect; nearly all actives have a fitted effect of over 60% in size
Target sequence (P51450 whole entry, looked up, the tested form may be a part): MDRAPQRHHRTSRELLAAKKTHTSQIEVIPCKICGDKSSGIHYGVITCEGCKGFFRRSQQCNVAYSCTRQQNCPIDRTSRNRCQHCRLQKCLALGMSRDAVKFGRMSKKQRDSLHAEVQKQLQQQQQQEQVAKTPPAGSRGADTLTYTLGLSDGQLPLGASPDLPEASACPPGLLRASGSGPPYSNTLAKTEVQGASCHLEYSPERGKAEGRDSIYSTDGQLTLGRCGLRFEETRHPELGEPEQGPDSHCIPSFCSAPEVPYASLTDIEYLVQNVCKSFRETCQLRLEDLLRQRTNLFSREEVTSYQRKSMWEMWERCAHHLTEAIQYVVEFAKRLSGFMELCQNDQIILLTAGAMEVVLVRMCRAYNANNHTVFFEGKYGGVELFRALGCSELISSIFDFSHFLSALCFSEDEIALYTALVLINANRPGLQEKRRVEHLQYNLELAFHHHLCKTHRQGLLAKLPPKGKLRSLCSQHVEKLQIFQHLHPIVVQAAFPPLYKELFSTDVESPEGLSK
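Compounds are pin-transferred onto Drosophila Schneider cells expressing a copper-inducible Gal4–ROR gamma transactivation domain fusion. After 1 hr, copper sulfate is added to 700 uM final; luciferase is read 20 hr later.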
TGFb SMAD3 inh: inhibitors of TGF-b signaling. 410,000 tested, 1.2% active. Potency, µM (highest dose often 46.1 µM), inactives show at the top dose activity, negative = inhibition, actives largely listed as inhibitors. HepG2 CAGA-GFP TGF-b/SMAD3 reporter, GFP fluorescence, 18 h; TGF-beta stimulated, 500 pg/mL final. AID 588855; further: on the % scale 0 is the no-effect control and ±100 the full control effect; nearly all actives have a fitted effect of over 65% in size
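Inhibition of TGF-beta-driven CAGA-GFP reporter expression in HEPG2 cells is measured by cellular GFP fluorescence after 18 h stimulation with 500 pg/mL recombinant TGF-beta in 1% FBS medium at 37 degrees C.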
ATXN viability: viability counter-screen for ATXN expression inhibitors | S2 cells (HEK-293 line with an ATXN2-luciferase reporter) viability, CellTiter-Fluor protease fluorescence, 24 h | Potency, µM (doses to about 56.7 µM), hits mostly cytotoxic | 400,000 tested, 0.49% active | AID 651635; further: nearly all actives have a fitted effect of over 40% in size
* marks the source's active call; other numbers are inactive results; i = inactive; ? = inconclusive; . = no result given; [ ] = another dose, or the depositor's remark. Rows were chosen to be rich in hits. Some 6.1% of all compounds tested hit in one or more screens of this group. The call rests on the fitted dose curve; in most records, active means well fitted curve in the direction sought with a large enough effect; inconclusive means small, poorly fitted or top-dose-only effect, or another doubt; inactive means no such curve, though single readings can be large; an effect the other way counts as inactive or inconclusive. Potency means the concentration at half of the fitted maximal effect.

SMILES | ATXN2 expr inh | Gal4-VP16 FLuc | HepG2 viability | RORgamma inh | TGFb SMAD3 inh | ATXN viability
C=CCNC(=S)Nc1ccccc1 | -14% | ? | -15% | -126% | 4% | i
O=C(/C=C/c1ccc(-c2ccccc2[N+](=O)[O-])o1)c1ccc(F)cc1 | ? | 4% | 11µM* | ? | ? | ?
CC(=O)Nc1c(C)nn(-c2ccccc2)c1N1CCC(C(=O)Nc2ccccc2F)CC1 | . | . | -14% | . | -3% | .
CN1CCCC1CCOC(C)(c1ccccc1)c1ccc(Cl)cc1 (centres undefined) | 32µM* | . | 11µM* | . | ? | 20µM*
Cc1ccc(-c2ccc(/C=N/NC(=O)CN3CCCC3)o2)cc1Cl | -35% | -19% | -47% | 11µM* | 4% | i
Cc1cccc(-n2c(SCC(=O)Nc3ccc4c(c3)OCO4)nnc2-c2ccoc2C)c1 | -19% | ? | -28% | 2µM* | 5% | i
O=C(O)Cn1c2ccccc2c2n[nH]c(=S)nc21 | 2% | 9% | -9% | -35%[1.91 µM] | 1% | i
C=CCn1c2ccccc2c2n[nH]c(=S)nc21 | . | 3.5µM* | -35% | 2.5µM* | 3% | i
COc1ccc(C(=O)/C=C/Nc2ccc([N+](=O)[O-])cc2C)cc1OC | -13% | -19% | -4% | -4% | 1% | i
C=C(Br)Cn1c(CC)nc2ccccc21 | 0% | 0% | 0% | -35% | 4% | i
Cc1nn(Cc2c(Cl)cccc2Cl)c(C)c1NC(=O)c1cn(-c2ccccc2)nc1-c1ccccc1 | 13µM* | ? | -2% | ? | -21% | 13µM*
COC1C(O)C(CO)OC1n1cnc2c(NC3CCCCC3)ncnc21 (centres undefined) | . | 20% | . | -2% | . | .
CO[C@@H]1COC(=O)C/C=C\[C@H](C)[C@H](OC)COC(=O)[C@H](C)NC(=O)C/C=C\[C@H]1C | . | 2%[10 µM] | . | 1%[10 µM] | . | .
Cn1cc(Br)c(C(=O)NC(=S)N2CCN(c3ccccn3)CC2)n1 | -19% | 13µM* | -35% | 4µM* | 12% | i
COc1cc(/C=N/NC(=S)NCc2ccco2)cc(OC)c1OC | 10% | ? | -23% | 43% | 7% | i
CC(C)C(=O)N1CCN(c2ccc(NC(=O)c3ccc4c(c3)OCCO4)cc2Cl)CC1 | ? | 1% | -34% | 32% | -18% | 18µM*
Cc1[nH]n(-c2ccccc2)c(=O)c1/C=N/NC(=O)c1ccc(O)cc1O | . | 7.1µM* | -19% | 1.8µM* | -3% | ?
Cc1cc(=O)cc2oc3cc(N)c(-c4c(C)cc(O)cc4O)c(C)c3nc1-2 | . | -26% | . | -41% | . | .
CCN1CCN(Cc2ccc(NC(=O)c3cc(NC(=O)c4cnn(-c5ccccc5)c4N)cc(OC)c3)cc2C(F)(F)F)CC1 | ? | -24% | -79% | -40% | ? | 25µM*
COCCCNC(=S)N(Cc1ccccc1)Cc1nc2ccccc2c(=O)[nH]1 | -11% | ? | -1% | 16µM* | -6% | i
COc1cc(CNCc2ccccn2)ccc1OCc1ccc(Cl)cc1 | 15% | -19% | -52% | -17% | -6% | i
CC(=O)Nc1ccc(/C=C2\C=Cc3ccccc32)cc1 | . | . | -29% | . | 1% | .
O=C(CN1C(=O)COc2ccc(S(=O)(=O)N3CCOCC3)cc21)NCc1ccc(F)cc1 | . | . | -3% | . | 0% | .
Cc1ccc2nc(-c3ccccc3)nn2c1 | 3.2µM* | . | -27% | . | 25% | i
CCOc1cc(NC(=S)NCCc2ccccc2)c(OCC)cc1NC(C)=O | -28%[11.3 µM] | -18% | -13% | 11µM* | 4% | i
SMILES | ATXN2 expr inh | Gal4-VP16 FLuc | HepG2 viability | RORgamma inh | TGFb SMAD3 inh | ATXN viability
CCOc1ccc(C(=O)N/N=C(/C)C2C(=O)c3ccccc3C2=O)cc1 | -33% | 2.8µM* | 6% | 1.1µM* | 3% | ?
O=C(COC(=O)c1ccc([N+](=O)[O-])s1)Nc1ccccc1 | 3% | -5% | -10% | -6% | -6% | ?
CCC(C)NC(=O)c1c(N)n(/N=C/c2cccnc2)c2nc3ccccc3nc12 (centres undefined) | -16% | -6% | -12% | -20%[10 µM] | 12% | i
Cc1ccsc1C(=O)Nc1nccs1 | 5% | ? | -20% | 11µM* | -19% | i
CCOC(=O)Cc1csc(NC(=S)NC(=O)c2ccc(F)cc2)n1 | -5% | ? | -6% | 11µM* | -5% | i
CC(C)c1ccc(NC(=O)c2cccc3c2C(=O)N(C2CCCCC2)C3)cc1 | 15% | . | -1% | . | -3% | i
COc1cccc(/C=N/NC(=S)NC2CC3CCC2C3)c1OC (centres undefined) | . | 2.8µM* | 2% | 1.6µM* | -8% | i
CC(C)C(=O)NC(c1cccs1)c1cc([N+](=O)[O-])c2cccnc2c1O (centres undefined) | ? | 3.5µM* | -34% | 3.2µM* | ? | i
Cc1ccc(C(=O)N2CCN(CCc3ccncc3)CC2)cc1 | . | . | -2% | . | 2% | .
CN(C)c1ccc(-c2nc3ccccc3n2C)cc1 | ? | ? | 8.9µM* | 4µM* | ? | i
N#CC1=C(S)N(c2ccccc2)C(c2ccc(-c3ccc(Cl)c(Cl)c3)o2)NC1=O (centres undefined) | . | ? | -5% | 10µM* | ? | i
Cc1ccc2nc(NCc3ccco3)c(C=NCc3ccco3)c(=O)n2c1 | 8% | -6% | -1% | 33% | -12% | i
COC(=O)CSc1ncnc2c1cnn2Cc1ccccc1 | 2% | -28% | -26% | 10µM* | -17% | i
COC(=O)C1=C(C)N(Cc2ccccc2)C(=NCCCCO)N[C@H]1CCc1ccccc1 | -6% | -2% | -34% | -2% | ? | ?
CCOc1ccc(Br)cc1/C(C)=N\NC1=NCCN1 | -37% | 7.9µM* | -18% | -33% | -7% | i
COc1ccc(C)cc1NC(=O)c1c2c(nc3ccccc13)C(=O)N(C1CCCCC1)C2 | . | . | 0% | . | 19% | .
O=C(Nn1c(-c2ccc(Br)cc2)nc2ccccc2c1=O)c1ccncc1 | -23% | 19% | -1% | 2% | -5% | i
O=C(O)CSc1cc(C(=O)c2cc(F)ccc2O)cn2c(=O)c3c(-c4ccccc4)csc3nc12 | . | -17% | -20% | 35µM* | ? | i
CCOC(=O)c1ccc(N=c2sc(C(=O)OC)cc(=O)n2Cc2ccco2)cc1 | ? | 8.9µM* | -71% | ? | ? | ?
Cc1ccc(C)c2[nH]c(=O)c(CCNC(=O)c3cc4ccccc4o3)cc12 | 0% | 13µM* | -15% | -59% | 0% | i
